Screens (PubChem BioAssay)
IL1B secr inh: qHTS for Inhibitors of Inflammasome Signaling: IL-1-beta AlphaLISA Primary Screen. THP-1 LPS/ATP IL-1B secretion, AlphaLISA, 16 h; active compounds read low. activity change, % at 57.5 µM. actives 4.7% (n = 360,000). AID 743279, 2014; in the data active = activity change below about -50%; inconclusive = mostly about -30% to -49%
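THP-1 cells pretreated 1 hr with compounds (up to 57.5 uM final), then stimulated with LPS (250 ng/mL final) plus ATP (1.25 mM final); secreted IL-1B measured by AlphaLISA after 16 hr, decreased signal indicating inhibition.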
CtBP-E1A blk: qHTS Assay for Inhibitors of the CtBP/E1A Interaction. CtBP / adenovirus E1A interaction (AlphaScreen). actives 0.49% (n = 340,000). activity change, % (concentration not given with the values). AlphaScreen GST-E1A/His-CtBP binding, 1536-well; active compounds read low; in the data active = activity change below about -65%; inconclusive = mostly about -30% to -63%
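In 5 uL wells, 23 nL compound meets equimolar GST-E1A and His-CtBP (5X stock 125 nM each) for 2 h, 37 °C. Beads (5X, 50 ug/mL) then 1 h, 37 °C, dark.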
DT40 TDP1 CPT: qHTS for Inhibitors of human tyrosyl-DNA phosphodiesterase 1 (TDP1): qHTS in cells in presence of CPT; chicken DT40 Tdp1-/-;hTDP1 cells + 20 nM CPT, ATP luminescence, 48 h; Potency, µM (titrated, usually from 46.2 µM), inactives show top-dose activity change, negative = growth inhibition, usual class: inhibitors; actives 12% (n = 420,000); AID 686979, 2013; also: potency is read from the fitted curve at half-maximal effect; nearly all actives have a fitted effect of over 55% in size
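Chicken DT40 Tdp1-/- cells complemented with human TDP1, 400 cells/well, exposed to compounds plus 20 nM camptothecin for at least 48 h at 37 C; viability read as ATP content by CellTiter-Glo luminescence.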
TDP1 inh: qHTS Assay for Inhibitors of Tyrosyl-DNA Phosphodiesterase (TDP1). recombinant TDP1, AlphaScreen DNA substrate cleavage. Potency, µM (top dose mostly 130 µM), inactives show top-dose activity change, negative = inhibition, actives largely listed as inhibitors. actives 0.28% (n = 350,000); also: potency is read from the fitted curve at half-maximal effect; nearly all actives have a fitted effect of over 40% in size
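Recombinant human Tdp1 (E. coli-expressed, 1 nM final) preincubated with compounds 15 min at room temperature, then 5'-biotin/3'-phosphotyrosine-FITC DNA substrate (15 nM final) added for 5 min. AlphaScreen beads (10 ug/ml final) added 10 min; cleavage lowers signal.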
Six1-Eya2 inh: qHTS Assay for Inhibitors of the Six1/Eya2 Interaction; Homeobox protein SIX1 (Homo sapiens) + Protein phosphatase EYA2 (Homo sapiens), …; AlphaScreen GST-Six1/His-Eya2 binding, biochemical; active compounds read low; activity change, % (test concentration not listed); actives 0.56% (n = 360,000); AID 651725, 2012; in the data active = activity change below about -65%; inconclusive = mostly about -30% to -63%
Target sequence (O00167 whole entry, looked up): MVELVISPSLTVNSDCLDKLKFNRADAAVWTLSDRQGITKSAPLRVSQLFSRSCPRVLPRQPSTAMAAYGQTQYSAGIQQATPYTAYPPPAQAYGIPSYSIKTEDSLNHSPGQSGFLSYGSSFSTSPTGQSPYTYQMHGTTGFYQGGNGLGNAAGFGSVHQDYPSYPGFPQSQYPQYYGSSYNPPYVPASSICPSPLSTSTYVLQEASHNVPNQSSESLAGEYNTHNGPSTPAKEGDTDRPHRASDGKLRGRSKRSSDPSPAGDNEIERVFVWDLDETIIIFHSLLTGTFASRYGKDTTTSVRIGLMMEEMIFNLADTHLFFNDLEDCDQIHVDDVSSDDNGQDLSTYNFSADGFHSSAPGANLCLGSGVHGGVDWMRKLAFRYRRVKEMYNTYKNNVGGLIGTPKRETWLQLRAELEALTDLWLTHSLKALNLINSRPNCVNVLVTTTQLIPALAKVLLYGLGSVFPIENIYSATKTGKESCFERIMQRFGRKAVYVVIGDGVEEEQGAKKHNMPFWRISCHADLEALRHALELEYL
Target sequence (Q15475 whole entry, looked up): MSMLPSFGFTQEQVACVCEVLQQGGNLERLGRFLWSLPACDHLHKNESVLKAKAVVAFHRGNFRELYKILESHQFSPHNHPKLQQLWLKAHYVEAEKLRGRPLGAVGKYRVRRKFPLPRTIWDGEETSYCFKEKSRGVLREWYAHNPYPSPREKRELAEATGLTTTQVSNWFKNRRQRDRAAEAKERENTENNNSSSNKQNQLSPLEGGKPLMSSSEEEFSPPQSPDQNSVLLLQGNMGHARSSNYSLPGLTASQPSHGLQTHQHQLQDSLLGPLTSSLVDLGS
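GST-Six1 + His-Eya2 (5X stock: 250/500 nM); Tris pH 8.0, 300 mM NaCl, 0.05% BSA, 0.02% Tween 20; GSH donor/Ni acceptor beads; 1 h 37 °C dark; AlphaScreen readout.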
DT40 TDP1 no CPT: qHTS for Inhibitors of human tyrosyl-DNA phosphodiesterase 1 (TDP1): qHTS in cells in absence of CPT | DT40 Tdp1-/- hTDP1 cells, no CPT, ATP luminescence, 48 h | actives 15% (n = 420,000) | Potency, µM (series often up to 46.2 µM), for the others: at the highest dose activity change, negative = growth inhibition, usual class: inhibitors; also: potency is read from the fitted curve at half-maximal effect; nearly all actives have a fitted effect of over 55% in size
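Readout: luminescence from CellTiter-Glo after 30 min in the dark at RT. Cells: DT40 Tdp1-/- with stable hTDP1, 400/well. Exposure: compounds alone, ≥48 hr, 37 °C.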
* marks the source's active call; other numbers are inactive results; ? = inconclusive; . = no result given; [ ] = dose if it differs, or a comment. Hits are enriched below; roughly 18% of the tested compounds scored in any of these assays. Unless noted, calls follow the shape of the dose curve; as a rule, active = well fitted curve in the direction sought with a large enough effect; inconclusive = small, poorly fitted or top-dose-only effect, or another doubt; inactive = no such curve, though single readings can be large; an effect the other way counts as inactive or inconclusive. % is scaled to controls: 0 for no effect and ±100 for the full control effect.

SMILES | IL1B secr inh | CtBP-E1A blk | DT40 TDP1 CPT | TDP1 inh | Six1-Eya2 inh | DT40 TDP1 no CPT
CN1CCN(C(=O)c2ccccc2NC(=O)c2sc3ccccc3c2Cl)CC1 | -20 | 3 | ? | 5% | -8 | ?
O=C(CCC(=O)n1ncc2ccccc21)NCc1ccc(F)cc1 | 8 | 4 | -6% | . | 4 | 20%
CCCn1c(-c2ccc(F)cc2)nc2c(NC(C)CCCN(CC)CC)nc(C)nc21 (stereo not drawn) | . | . | . | 4% | . | .
Cc1ccccc1Cn1c(=O)n(CCCC(=O)NCc2ccco2)c(=O)c2ccccc21 | -5 | -5 | ? | 6%[56.1 µM] | -4 | ?
COc1cc(/C=C/c2ccc3cccc(O)c3n2)cc(OC)c1OC | -102* | -1 | ? | . | 19 | ?
CC(C)c1ccc(CNc2nc(-c3ccco3)nn2S(=O)(=O)c2ccc3ccccc3c2)cc1 | . | . | ? | -2% | . | ?
COc1ccccc1C1(CC(=O)Nc2nccs2)CCOC(C(C)C)C1 (stereo not drawn) | 39 | 1 | 5.2µM* | 3% | -6 | 4.6µM*
COc1ccc(NC(=O)c2cnc(C)cn2)cc1-n1cnnn1 | 16 | 6 | -14% | 1% | 1 | -13%
CCC(c1nnnn1-c1c(C)cccc1C)N1CCN(c2ccc(C(F)(F)F)cc2[N+](=O)[O-])CC1 (stereo not drawn) | ? | 0 | ? | . | -25 | -58%
Cc1cccc(C)c1NC(=O)C1CCCN1S(=O)(=O)c1ccccc1 (stereo not drawn) | 8 | 4 | -26% | 7% | -4 | ?
Cc1cc(C)nc(NC(=NCc2ccc3c(c2)OCO3)NC(=O)Nc2ccccc2)n1 | -7 | 2 | 5.2µM* | 2% | -15 | 4.6µM*
CC1CCN(S(=O)(=O)c2ccc3c(c2)c(=O)c(C(=O)NC(C)c2ccccc2)cn3C)CC1 (stereo not drawn) | . | . | ? | 7% | . | 23µM*
C/C=C/c1ccc(OCC(O)CNCC(c2ccc(OC)cc2)N(C)C)c(OC)c1 (stereo not drawn) | -57* | 3 | ? | . | -1 | ?
CN(C(=O)COC(=O)c1cc(NS(=O)(=O)c2cc([N+](=O)[O-])ccc2Cl)ccc1O)C1CCCCC1 | -81* | -18 | -25% | 6% | -14 | -6%
CCS(=O)(=O)c1nc(S(=O)(=O)c2ccc(C)cc2)c(NCc2ccccc2Cl)s1 | . | . | 16µM* | 3% | . | 10µM*
Cc1ccc(C)c(C(C)NC(=O)C2CCCC2)c1 (stereo not drawn) | 10 | 5 | 8% | 4% | 9 | 7%
O=C1Nc2ccc(Br)cc2/C1=C/C(=O)c1ccc2c(c1)OCO2 | ? | . | 5.8µM* | . | -2 | 3.3µM*
CC(=O)c1ccc(-c2ccc(C(=O)Nc3nc(-c4ccccn4)cs3)o2)cc1 | 161 | -79* | 2.9µM* | 2% | -69* | 3.7µM*
O=C(c1ccc(Cl)cc1)N(c1ccccn1)C1CCCCC1 | -1 | -2 | -30% | 5% | 13 | 26µM*
Cc1onc(-c2ccccc2)c1C(=O)NC(C)CCc1ccccc1 (stereo not drawn) | -12 | 6 | -25% | 5% | 5 | ?
Cc1ccc2nc(-c3ccc(C)c(NC(=O)CSc4ccc(Cl)cc4)c3)oc2c1 | . | . | 13µM* | 2% | . | ?
C#CCNC(=O)C[C@@H]1C[C@@]2(C(=O)OCC)CCCC=C2N(Cc2ccccc2)C1=O | -9 | 1 | -13% | . | 6 | -18%
CC(Sc1nnc(CN2CCCC2)n1Cc1ccccc1)C(=O)Nc1ccc(F)cc1Cl (stereo not drawn) | ? | 0 | 18µM* | . | -17 | 26µM*
CC(=O)Nc1ccc(NC(=O)CNS(=O)(=O)c2ccc(C)cc2)cc1 | 9 | 7 | -12% | 0% | 2 | 2%
Cc1ccc(S(=O)(=O)NC(=O)NCC2CCN(S(=O)(=O)c3ccccc3)CC2)cc1 | -10 | 0 | 0% | . | 15 | -4%
SMILES | IL1B secr inh | CtBP-E1A blk | DT40 TDP1 CPT | TDP1 inh | Six1-Eya2 inh | DT40 TDP1 no CPT
COC(=O)c1ccc(N2CCN(c3ccccc3)CC2)c(NC(=O)C2CC2)c1 | 44 | 6 | 21µM* | -3% | 9 | 16µM*
COCC(C)n1c(C)cc(C(=O)COC(=O)c2nc3nc(C)cc(C)n3n2)c1C (stereo not drawn) | 11 | -1 | ? | 2% | -5 | ?
C[C@@]12C(=O)N(c3cccc(Cl)c3)C(=O)N1[C@@H]1c3ccccc3OC[C@@H]1[C@H]2c1ccccc1 | 13 | 0 | ? | 0% | -7 | ?
CC(C)(C)NC(=O)CN(Cc1ccccc1)S(=O)(=O)c1ccccc1 | -74* | -22 | -3% | . | 32 | -8%
CCOC(=O)C1CCN(c2nc(-c3ccc(Br)cc3)nc3ccccc23)CC1 | 0 | 14 | 5.8µM* | -5% | 34 | 4.1µM*
CCOc1ccccc1N1CCN(C(=O)c2ccc(S(=O)(=O)Nc3ccccc3)cc2)CC1 | -8 | . | 18µM* | 2% | -8 | ?
COc1ccc(-n2c(C)c(C)c3c(NCCO)ncnc32)cc1 | 10 | -15 | 10% | . | -1 | -3%
Cc1cn2c(=O)cc(COc3ccc(C(C)(C)C)cc3)nc2s1 | . | . | -27% | 6% | . | -19%
Cc1ccc2nc(Cl)c(/C=N/Nc3ccc(C(=O)O)cc3)cc2c1 | 30 | 3 | -6% | . | -4 | ?
Cc1ccc(N=c2ssnc2Cl)cc1 | -17 | 10 | 5.8µM* | 7% | 7 | 3.7µM*
CC1CCN(CCNC(=O)CCS(=O)(=O)c2ccc(Br)cc2)CC1 | -12 | 3 | 2% | 4% | 9 | -18%
Cn1ncc2c(N3CCN(c4cccc(Cl)c4)CC3)ncnc21 | . | . | ? | 0% | . | 5.8µM*
O=C(Nc1ccc(Cc2ccc(NC(=O)Nc3cccnc3)cc2)cc1)Nc1cccnc1 | -25 | 4 | -16% | . | -3 | -13%
CC1Cc2ccccc2N1Cc1nc2scc(-c3cccs3)c2c(=O)[nH]1 (stereo not drawn) | -4 | -6 | 3% | 10% | -7 | -5%
COc1cc([N+](=O)[O-])cc(/C=N/NC(=O)Cn2nccc2C)c1O | 0 | -94* | ? | 9% | -88* | ?
O=C(CCc1ccccc1)NCC(c1ccco1)N1CCc2ccccc21 (stereo not drawn) | -7 | -8 | 4.6µM* | . | -18 | 4.1µM*
Cc1sc(NC(=O)C2CCCCC2C(=O)O)c(C(N)=O)c1-c1ccc(C(C)(C)C)cc1 (stereo not drawn) | 15 | 0 | -9% | 6% | 8 | -27%
